The record followed here is PubChem BioAssay.

Experiment [1] concerns Plasmodium falciparum Sir2 (PF13_0152, Sir2A). As to the kind of experiment: pfSir2 binders on small-molecule microarrays, primary screen, biochemical, small-molecule microarray, 635 nm fluorescence (AID 1098).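 Note: score merges spot fluorescence intensity with its signal-to-noise ratio.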 The settings on record: small-molecule microarray binding, fluorescence 635 nm; higher = more signal.
Experiment [2] can be described thus: small-molecule microarray binders of probe aDKK1, primary screen, biochemical, biotinylated probe, 635/667 nm fluorescence (AID 1099).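 Note: score merges 667nm spot fluorescence with signal to noise across triplicate slides.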 The settings on record: higher = more signal.
A short description of experiment [3]: small-molecule microarray binders of probe aCHRDL2, primary screen, biochemical, biotinylated probe, 635/667 nm fluorescence (AID 1100). The settings on record: higher = more signal.
Experiment [4] is described as follows: splicing luciferase reporter signal modulators, primary screen, spliceosome inhibition project, cell-based, HEK293, splice +/- reporter (AID 1101).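 Note: HEK293 cells carrying a splicing-competent luciferase reporter gene; test concentration not given here.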 The following applies: luminescence, 24 h, higher = more signal, called active from +8 up or from −8 down. In general terms: In a reporter assay the amount or activity of a reporter protein is the signal.
Experiment [5] addresses Fibroblast growth factor 10 (Homo sapiens) (UniProt O15520). As to the kind of experiment: FGF10 binders on small-molecule microarrays, primary screen, biochemical, small-molecule microarray, 635 nm fluorescence (AID 1102). The following applies: FGF10 binding, fluorescence 635 nm, higher = more signal.
Experiment [6] relates to glycogen synthase kinase-3 (GSK3A per assay name; protocol says GSK3B). As to the kind of experiment: GSK3 binders on small-molecule microarrays, primary screen, biochemical, small-molecule microarray, 635 nm fluorescence, GSK3A (AID 1103). Note: the record names both GSK3A and GSK3B. The settings on record: small-molecule microarray binding, fluorescence 635 nm; higher = more signal.
Experiment [7] addresses Epidermal growth factor receptor (Homo sapiens) (UniProt P00533). As to the kind of experiment: EGFR binders on small-molecule microarrays, primary screen, biochemical, small-molecule microarray, 635 nm fluorescence (AID 1104).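 Note: score merges 667 nm emission intensity with spot signal to noise over triplicate slides.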 The settings on record: EGFR binding, higher = more signal.
The target in experiment [8] is Follistatin-related protein 3 (Homo sapiens) (UniProt O95633). As to the kind of experiment: FSTL3 binders on small-molecule microarrays, primary screen, biochemical, small-molecule microarray, 635 nm fluorescence (AID 1105).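 Note: score merges emission near 667 nm and signal to noise per printed spot across three slides.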 The settings on record: FSTL3 binding, higher = more signal.
Follistatin-related protein 3 (Homo sapiens), sequence (O95633 whole entry, looked up): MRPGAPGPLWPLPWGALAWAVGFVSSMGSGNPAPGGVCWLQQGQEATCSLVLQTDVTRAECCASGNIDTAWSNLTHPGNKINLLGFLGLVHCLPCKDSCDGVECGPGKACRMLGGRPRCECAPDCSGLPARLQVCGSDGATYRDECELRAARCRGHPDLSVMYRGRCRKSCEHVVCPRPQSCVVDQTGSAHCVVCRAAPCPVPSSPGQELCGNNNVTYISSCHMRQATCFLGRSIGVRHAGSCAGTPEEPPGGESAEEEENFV
Experiment [9] deals with Dickkopf-related protein 1 (Homo sapiens) (UniProt O94907). As to the kind of experiment: DKK1 binders on small-molecule microarrays, primary screen, biochemical, small-molecule microarray, 635 nm fluorescence scan (AID 1106).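 Note: score merges emission near 667 nm with signal to noise over three replicate slides.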 The following applies: DKK1 binding, higher = more signal.
Dickkopf-related protein 1 (Homo sapiens), sequence (O94907 whole entry, looked up): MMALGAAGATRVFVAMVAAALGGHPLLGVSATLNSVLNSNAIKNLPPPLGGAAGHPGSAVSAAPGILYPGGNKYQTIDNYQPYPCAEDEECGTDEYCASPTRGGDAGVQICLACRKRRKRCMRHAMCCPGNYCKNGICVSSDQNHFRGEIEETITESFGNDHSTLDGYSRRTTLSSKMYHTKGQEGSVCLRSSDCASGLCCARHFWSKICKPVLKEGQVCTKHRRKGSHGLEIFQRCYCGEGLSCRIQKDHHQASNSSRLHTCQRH
The test system of experiment [10] is Inhibin beta A chain (activin A). As to the kind of experiment: INHBA (activin A) binders on microarrays, primary screen, biochemical, small-molecule microarray, 635 nm fluorescence scan (AID 1107).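 Note: mouse activin A protein probed at 4.33 µg/mL on printed slides; score merges bound-protein fluorescence near 667 nm with spot signal-to-noise.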 The settings on record: small-molecule microarray binding, higher = more signal.
Experiment [11] has as its system Human papillomavirus type 1a protein E7 (residues 44-93). As to the kind of experiment: HPV1a E7 fragment binders on microarrays, primary screen, biochemical, small-molecule microarray, residues 44-93, 635 nm fluorescence (AID 1108).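 Note: E7 fragment applied at 1 µg/mL in TBST for 1 h at 4 C; score combines spot fluorescence with its signal to noise ratio.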 The settings on record: small-molecule microarray binding, fluorescence 635 nm; higher = more signal.
Experiment [12] is described as follows: modulators of HCV replicon luciferase signal, primary screen, HCV replication inhibitor project, Huh7 cells, luciferase reporter (AID 1109).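 Note: huh7 hepatoma cells harbouring a luciferase neomycin HCV replicon reporter; luciferase luminescence as measure of HCV replicon replication; test concentration not given here.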 The following applies: 48 h, higher = more signal. A general note: Replicon systems follow genome replication, usually without infectious particles.
In experiment [13] the target is Left-right determination factor 2 (Homo sapiens) (UniProt O00292). As to the kind of experiment: LEFTY2 binders on small-molecule microarrays, primary screen, biochemical, small-molecule microarray, 635 nm fluorescence scan (AID 1110). The settings on record: LEFTY2 binding, higher = more signal.
Left-right determination factor 2 (Homo sapiens), sequence (O00292 whole entry, looked up): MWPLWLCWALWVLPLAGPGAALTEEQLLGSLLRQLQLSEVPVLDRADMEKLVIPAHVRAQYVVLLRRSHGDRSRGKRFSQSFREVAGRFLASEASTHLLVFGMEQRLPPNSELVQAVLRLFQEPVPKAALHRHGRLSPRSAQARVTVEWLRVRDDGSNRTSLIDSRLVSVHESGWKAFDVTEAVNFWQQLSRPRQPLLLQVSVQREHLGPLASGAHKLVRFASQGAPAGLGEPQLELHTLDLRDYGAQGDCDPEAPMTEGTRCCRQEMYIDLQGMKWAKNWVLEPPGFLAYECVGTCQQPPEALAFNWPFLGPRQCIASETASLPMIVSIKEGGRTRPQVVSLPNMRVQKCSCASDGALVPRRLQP
The target in experiment [14] is Calmodulin-1 (Homo sapiens) (UniProt P0DP23). As to the kind of experiment: CALM1 binders on microarrays, EGTA buffer, profiling panel, biochemical, small-molecule microarray, Cy5-labelled CALM1 (AID 1111).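 Note: labelled calmodulin applied in Tris saline Tween buffer holding calcium plus EGTA and DTT.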 The following applies: Cy5-CALM1 binding fluorescence, higher = more signal.
Experiment [15] has the same target. As to the kind of experiment: calcium-bound CALM1 binders on microarrays, profiling panel, artefact control for SMM control-protein annotation, biochemical, small-molecule microarray, Cy5-labelled CALM1, plus calcium (AID 1112).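 Note: score merges spot fluorescence with signal to noise from triplicate slides.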 The following applies: Cy5-CALM1 binding fluorescence, higher = more signal.
Experiment [16] is described as follows: small-molecule microarray binders of probe aWnt5a, primary screen, biochemical, biotinylated probe, 635/667 nm fluorescence (AID 1113).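 Note: score merges 667 nm fluorescence intensity with signal-to-noise per printed feature.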 The settings on record: higher = more signal.
Experiment [17] can be described thus: small-molecule microarray binders of probe aShh, primary screen, biochemical, biotinylated probe, 635/667 nm fluorescence (AID 1114).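 Note: probe is biotin-labelled aShh protein from a stem cell growth factor screen; measures binding of labelled protein to compounds printed on the slide; score merges feature fluorescence at 667 nm with signal-to-noise.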 The following applies: higher = more signal.
A short description of experiment [18]: small-molecule microarray binders of probe aNog, primary screen, biochemical, biotinylated probe, 635/667 nm fluorescence (AID 1115).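 Note: probe is biotinylated aNog protein used at 0.15 µg/mL for 1 h at 4 C; z-score combines 667 nm fluorescence of each spot with its signal to noise.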 The following applies: higher = more signal.
Experiment [19] concerns the target Torsin-1A-interacting protein 1 (Homo sapiens) (UniProt Q5JTV8). As to the kind of experiment: LAP1 binders from COS7 cell lysate, primary screen, small-molecule microarray, 635/667 nm fluorescence (AID 1116). The following applies: COS7-hLAP1 lysate binding, 635 nm fluorescence, higher = more signal.
In experiment [20] the target is Alpha-bungarotoxin (Bungarus multicinctus) (UniProt P60615). As to the kind of experiment: alpha-bungarotoxin binders on microarray, profiling panel, artefact control for SMM control protein annotation, biochemical, small-molecule microarray, Alexa647 label, 635/667 nm fluorescence (AID 1117). The following applies: alpha-BTX-A647 binding fluorescence, higher = more signal.
Alpha-bungarotoxin (Bungarus multicinctus), sequence (P60615 whole entry, looked up): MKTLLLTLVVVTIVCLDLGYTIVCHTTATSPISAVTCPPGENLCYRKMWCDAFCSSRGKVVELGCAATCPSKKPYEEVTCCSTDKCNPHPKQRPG

Activity calls are given as the source filed them.

Epidermal growth factor receptor (Homo sapiens), sequence (P00533 whole entry, looked up): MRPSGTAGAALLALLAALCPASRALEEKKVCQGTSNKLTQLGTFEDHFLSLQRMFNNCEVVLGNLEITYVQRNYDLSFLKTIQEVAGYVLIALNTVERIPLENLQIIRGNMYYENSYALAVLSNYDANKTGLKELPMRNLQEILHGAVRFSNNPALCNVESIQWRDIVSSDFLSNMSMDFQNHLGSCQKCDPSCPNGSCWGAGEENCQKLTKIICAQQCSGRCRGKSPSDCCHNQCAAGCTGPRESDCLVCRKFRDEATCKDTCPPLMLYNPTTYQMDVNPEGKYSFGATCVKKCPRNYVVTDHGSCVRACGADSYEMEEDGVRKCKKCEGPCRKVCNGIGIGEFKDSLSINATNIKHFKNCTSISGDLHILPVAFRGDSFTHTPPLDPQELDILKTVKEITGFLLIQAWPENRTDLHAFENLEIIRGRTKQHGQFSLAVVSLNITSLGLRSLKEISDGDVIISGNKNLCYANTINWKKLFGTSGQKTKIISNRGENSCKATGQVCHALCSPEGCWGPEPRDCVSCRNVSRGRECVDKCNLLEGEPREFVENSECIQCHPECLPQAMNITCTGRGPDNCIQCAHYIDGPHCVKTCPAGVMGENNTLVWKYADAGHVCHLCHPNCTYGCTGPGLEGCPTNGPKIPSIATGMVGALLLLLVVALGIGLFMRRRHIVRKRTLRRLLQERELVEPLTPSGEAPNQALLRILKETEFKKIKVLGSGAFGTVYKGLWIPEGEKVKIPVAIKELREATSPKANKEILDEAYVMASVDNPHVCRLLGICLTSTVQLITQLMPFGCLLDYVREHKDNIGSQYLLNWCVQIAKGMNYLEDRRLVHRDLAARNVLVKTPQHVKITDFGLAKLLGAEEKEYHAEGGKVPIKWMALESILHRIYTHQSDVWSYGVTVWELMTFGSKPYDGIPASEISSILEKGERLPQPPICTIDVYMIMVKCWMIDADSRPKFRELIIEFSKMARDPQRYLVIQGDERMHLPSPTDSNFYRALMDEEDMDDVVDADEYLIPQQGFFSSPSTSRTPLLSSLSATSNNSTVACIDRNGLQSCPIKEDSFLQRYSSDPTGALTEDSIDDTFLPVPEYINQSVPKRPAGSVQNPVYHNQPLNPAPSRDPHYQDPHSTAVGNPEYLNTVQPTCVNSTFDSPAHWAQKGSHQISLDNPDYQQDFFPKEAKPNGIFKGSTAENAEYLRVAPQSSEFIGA
Torsin-1A-interacting protein 1 (Homo sapiens), sequence (Q5JTV8 whole entry, looked up): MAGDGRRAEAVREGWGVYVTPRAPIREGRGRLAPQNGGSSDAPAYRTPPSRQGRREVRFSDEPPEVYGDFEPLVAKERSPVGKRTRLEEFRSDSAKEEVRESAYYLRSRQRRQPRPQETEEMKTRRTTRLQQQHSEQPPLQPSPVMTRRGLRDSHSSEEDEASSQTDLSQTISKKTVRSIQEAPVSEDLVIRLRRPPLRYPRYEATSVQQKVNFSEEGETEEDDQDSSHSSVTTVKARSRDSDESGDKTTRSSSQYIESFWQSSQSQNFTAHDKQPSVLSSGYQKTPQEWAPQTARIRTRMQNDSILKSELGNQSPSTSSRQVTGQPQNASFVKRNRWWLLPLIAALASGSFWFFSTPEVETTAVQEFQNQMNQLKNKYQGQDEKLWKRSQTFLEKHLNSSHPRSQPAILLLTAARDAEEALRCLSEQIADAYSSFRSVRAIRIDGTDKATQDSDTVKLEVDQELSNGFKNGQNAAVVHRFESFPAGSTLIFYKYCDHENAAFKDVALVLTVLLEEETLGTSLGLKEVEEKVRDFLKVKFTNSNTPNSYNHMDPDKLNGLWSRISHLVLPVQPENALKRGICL
Fibroblast growth factor 10 (Homo sapiens), sequence (O15520 whole entry, looked up): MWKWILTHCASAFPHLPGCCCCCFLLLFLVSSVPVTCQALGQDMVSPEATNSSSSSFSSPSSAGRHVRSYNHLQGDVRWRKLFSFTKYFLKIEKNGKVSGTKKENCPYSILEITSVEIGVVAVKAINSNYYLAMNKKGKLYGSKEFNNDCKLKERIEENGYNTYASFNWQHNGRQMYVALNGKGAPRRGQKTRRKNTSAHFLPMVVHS

With `CCCC=C(CCC)[C@@H](NS(=O)(=O)c1ccc(Cl)cc1)c1ccc(C(=O)OC)cc1`, the composite z-score was 0.456 in [1]; 0.113 in experiment [2]; -0.461 in experiment [3]; 0.401 in experiment [5]; 0.836 in experiment [6]; 0.228 in experiment [7]. The composite z-score is -0.445 in experiment [8]; 0.291 in experiment [9]; 0.28 in experiment [10]; 1.31 in experiment [11]; -0.0953 in experiment [13]; -0.246 in experiment [14]. Also, the composite z-score in [15] is -0.526; in [16], -0.183; in experiment [17], -0.0386; in experiment [18] it was -0.201; in [19], 0.892; in experiment [20], 1.29. Besides, the results for the z-score in [4] and in [12] were 0.184 (inactive) and 0.677, respectively.
With `COCCOC(=O)N1C(=O)[C@@]2(c3cc(C#CC4=CCCCC4)ccc31)[C@H](c1ccc(OCCO)cc1)N1[C@H](c3ccccc3)[C@H](c3ccccc3)OC(=O)[C@H]1[C@@H]2C(=O)N1CCc2cc(OC)c(OC)cc2C1`, the composite z-score was 0.774 in experiment [1]; 0.645 in experiment [2]; 0.538 in experiment [3]; 1.09 in [5]; 1.3 in experiment [6]; 0.707 in experiment [7]. Further, the composite z-score amounted to 1.39 in experiment [8]; 1.13 in experiment [9]; 0.942 in experiment [10]; 1.24 in experiment [11]; 1 in experiment [13]; 0.933 in experiment [14]. The composite z-score in experiment [15] amounted to 0.43; in experiment [16] it was 0.139; in [17] it was 0.0611; in [18], 0.121; in [19], 1.71; in experiment [20], 0.595. The z-score in experiment [4] is -0.992 (inactive); in [12] it was -0.829.
`COc1ccc([Si](C)(C)[C@@H]2[C@@H](CCn3cc([C@H](O)c4ccccc4)nn3)O[C@]3(C(=O)N(Cc4cccc(N5CCC5=O)c4)c4ccccc43)[C@H]2C)cc1`: the composite z-score was 0.647 in experiment [1]; -0.386 in experiment [2]; -0.0143 in [3]; 0.483 in experiment [5]; -0.502 in experiment [6]; 0.0403 in [7]. The composite z-score in [8] is -0.304; in experiment [9], 0.589; in [10] it was 0.521; in experiment [11] it was -0.206; in [13] it was 0.187; in experiment [14], -0.15. The composite z-score in [15] was -0.263; in [16], -0.0919; in experiment [17], -0.0035; in experiment [18], -0.0211; in experiment [19] it was 0.392; in experiment [20] it was 0.0808. Also, the values for the z-score in experiment [4] and in experiment [12] were 1.41 (inactive) and -2.78, respectively.
For `O=C1OCCC/C=C\[C@H]2OC34C=CCN(c5ccc6ccccc6c5)C(=O)[C@H]3N(CCCCCO)C(=O)[C@@H]4C12` (stereo not given in full), the composite z-score was 0.227 in experiment [1]; -0.319 in experiment [2]; 0.364 in experiment [3]; -0.862 in experiment [5]; -1.35 in [6]; -0.756 in [7]. Also, the composite z-score was -0.613 in [8]; -0.974 in experiment [9]; 0.633 in experiment [10]; -2.53 in experiment [11]; -1.07 in experiment [13]; -0.381 in [14]. Besides, the composite z-score in experiment [15] was -0.645; in experiment [16] it was -0.28; in experiment [17], 0.0141; in [18] it was -0.0428; in [19] it was -1.28; in experiment [20], -0.23. In addition, the z-score in experiment [4] is -0.447 (inactive); in [12] it was -0.57.
As for `COCCCNC(=O)[C@@]1(Sc2ccc(C)cc2)CC(=O)N(Cc2ccccc2Cl)[C@@H]1c1ccc(CO)cc1`, the composite z-score stood at 1.36 in experiment [1]; 0.0942 in experiment [2]; 0.0166 in [3]; 0.977 in experiment [5]; 0.56 in experiment [6]; 0.491 in [7]. Besides, the composite z-score came to 1.36 in experiment [8]; 0.553 in experiment [9]; 0.595 in experiment [10]; 1.36 in experiment [11]; 0.585 in [13]; 0.532 in [14]. The composite z-score in experiment [15] was -0.184; in experiment [16], 0.0706; in [17], 0.275; in [18] it was -0.205; in experiment [19] it was 0.566; in experiment [20], 1.25. For the same compound, the z-score in [4] is -0.87 (inactive); in [12], -1.75.
For `CS(=O)(=O)CCOC(=O)C1=CC(CCCO)=CC(C2CC2)N(Cc2cc3c(cc2Br)OCO3)C=C1C(=O)OCCS(C)(=O)=O` (stereo not given), the composite z-score in [1] was 0.405; in experiment [2] it was 0.049; in experiment [3] it was 0.49; in experiment [5] it was 0.615; in experiment [6], 0.28; in experiment [7], -0.0183. Also, the composite z-score in experiment [8] is 0.258; in experiment [9] it was 0.322; in experiment [10] it was 1.33; in [11], 1.07; in experiment [13], -0.0224; in [14], 0.331. Also, the composite z-score in [15] was -0.0113; in [16], -0.0192; in [17], -0.0035; in experiment [18] it was 0.357; in [19], 1.11; in experiment [20], 0.598. Besides, the z-score in experiment [4] was 1.22 (inactive); in experiment [12], -1.2.
